In PubChem BioAssay (EPA / NIEHS) one finds outcome and AC50 data, which are given here for 4 molecules.

The target of experiment [1] is Bile acid receptor (Homo sapiens) (UniProt Q96RI1). Kind of experiment: ATG_FXR_TRANS: Attagene TRANS-FACTORIAL HepG2 Assay for Farnesoid X Receptor (FXR) (AID 2282979; active = hit-call score of the fitted dose curve at least 0.9, where 1 is the maximum;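 also: hits raise reporter mRNA above DMSO so AC50 marks FXR activation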). As to conditions: HepG2 Attagene TRANS FXR-GAL4 reporter transcription. The essentials: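 Reporter transcripts from transfected HepG2 cells were measured 24 h after dosing, using RT-PCR with capillary electrophoresis of 6-FAM-labelled fragments. The read-out reflects activity of exogenous FXR-Gal4 chimera on GAL4-UAS units, with induction relative to DMSO.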

Experiment [2] deals with Nuclear receptor subfamily 4 group A member 2 (Homo sapiens) (UniProt P43354). Kind of experiment: ATG_NURR1_TRANS: Attagene TRANS-FACTORIAL HepG2 Assay for human Nuclear Receptor Related Protein 1 (NURR1) (AID 2282985; active = hit-call score of the fitted dose curve at least 0.9, where 1 is the maximum). The conditions noted are these: HepG2 Attagene TRANS reporter, mRNA readout. Put shortly:
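HepG2 / transient MRTU transfection / 24 h compound exposure / RT-PCR + CE fluorescence of reporter mRNA / gain-of-signal vs DMSO.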

Experiment [3] concerns the target Transcriptional activator Myb (Homo sapiens) (UniProt P10242). Kind of experiment: ATG_Myb_CIS: Attagene CIS-FACTORIAL HepG2 Assay for human Myeloblastosis (Myb) Proto-Oncogene Transcription Factor (AID 2282986). As to conditions: HepG2 Attagene CIS-FACTORIAL Myb reporter transcription; actives raise or lower the signal. Put shortly:
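In this HepG2 transient-transfection format, cis-regulated reporter mRNA is quantified 24 h post-dosing by RT-PCR with capillary electrophoresis, fitted bidirectionally to DMSO baseline.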

Experiment [4] addresses Nuclear respiratory factor 1 (Homo sapiens) (UniProt Q16656). Kind of experiment: ATG_NRF1_CIS: Attagene CIS-FACTORIAL HepG2 Assay for human Nuclear Respiratory Factor 1 (NRF1) Orphan Gene (AID 2282987). The conditions noted are these: HepG2 NRF1 cis-element reporter, Attagene multiplex; actives raise or lower the signal. Put shortly:
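Using DMSO as baseline, gain- or loss-of-signal was fitted for reporter mRNA levels in HepG2 cells transiently transfected with cis-regulated reporter units. Samples were taken 24 h after dosing and read by RT-PCR with capillary electrophoresis.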

Experiment [5] is described as follows: ATG_NFI_CIS: Attagene CIS-FACTORIAL HepG2 Assay for human Nuclear Factor I (NFI) (AID 2282989). As to conditions: HepG2 cis-regulatory reporter, NFI response element transcription; actives raise or lower the signal. The essentials: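 Transient MRTU transfection of HepG2 → 24 h chemical dosing → total RNA, oligo(dT) RT → PCR, 6-FAM primer extension, HpaI cut → capillary electrophoresis. Endpoint fitted bidirectionally relative to DMSO.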

Experiment [6] has as its target Myc proto-oncogene protein (Homo sapiens) (UniProt P01106). Kind of experiment: ATG_Myc_CIS: Attagene CIS-FACTORIAL HepG2 Assay for human Myelocytomatosis (Myc) Proto-Oncogene Transcription Factor (AID 2282990). As to conditions: HepG2, Attagene cis-reporter transcription factor activity; actives raise or lower the signal. The essentials: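 Read-out: fluorescent reporter mRNA fragments resolved by capillary electrophoresis after RT-PCR. Human HepG2 liver cells carried transfected cis-element reporter units and were dosed for 24 h. Gain or loss of signal fitted relative to DMSO baseline.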

Experiment [7] is described as follows: ATG_NF_kB_CIS: Attagene CIS-FACTORIAL HepG2 Assay for human Nuclear Factor Kappa B (NF-kB) (AID 2282991). As to conditions: HepG2 Attagene cis-factorial NF-kB reporter mRNA; actives raise or lower the signal. The essentials: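 Endpoint from a 52-component multiplexed HepG2 reporter panel: cis-regulated transcription units transiently transfected, 24 h dosing, reporter mRNA quantified by RT-PCR and capillary electrophoresis, scored as increase or decrease against DMSO.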

Experiment [8] can be described thus: ATG_NRF2_ARE_CIS: Attagene CIS-FACTORIAL HepG2 Assay for human Nuclear Factor Erythroid 2 Related Factor 2 (NFR2) response to Antioxidant Response Elements (ARE) (AID 2282992).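 As to AC50: reporter mRNA level measured by RT-PCR and capillary electrophoresis fluorescence.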 As to conditions: HepG2 Attagene ARE/NRF2 reporter, transcription factor activity; actives raise or lower the signal. The essentials: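 HepG2 cells transiently transfected with multiplexed cis-regulated reporter transcription units measure endogenous transcription factor activity. Reporter mRNA at 24 h is quantified by RT-PCR, fluorescent labelling and capillary electrophoresis, with bidirectional fitting relative to DMSO.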

A short description of experiment [9]: ATG_Oct_MLP_CIS: Attagene CIS-FACTORIAL HepG2 Assay for human Octamer-Binding Transcription Factor (Oct) (AID 2282993). As to conditions: HepG2 Attagene cis-factorial Oct reporter, mRNA; actives raise or lower the signal. The essentials: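 Transient MRTU transfection of HepG2 → 24 h compound treatment → RNA isolation, reverse transcription, PCR → 6-FAM primer extension, HpaI digest → capillary electrophoresis. Activity fitted both directions against DMSO.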

The target in experiment [10] is Cellular tumor antigen p53 (Homo sapiens) (UniProt P04637). Kind of experiment: ATG_p53_CIS: Attagene CIS-FACTORIAL HepG2 Assay for human p53 Transcription Factor (AID 2282994). As to conditions: HepG2 p53 cis-element reporter, Attagene mRNA; actives raise or lower the signal. The essentials:
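HepG2 cells transiently transfected with multiplexed cis-regulated reporter transcription units read endogenous TF activity. After 24 h compound exposure, reporter mRNA was quantified by RT-PCR, fluorescent labelling, HpaI digestion and capillary electrophoresis; bidirectional fits versus DMSO baseline.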

Experiment [11] in a line: BSK_3C_TissueFactor: BioMAP Diversity Plus: 3C Assay for Tissue Factor Biomarker Activity (AID 2282997). As to conditions: BioMAP 3C HUVEC, tissue factor biomarker readout; actives raise or lower the signal. The essentials: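 Dosing of human umbilical vein endothelial cells preceded a 24 h incubation. Tissue Factor was then read by ELISA, with increases and decreases both scored relative to DMSO controls.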

The nature of experiment [12]: BSK_3C_uPAR: BioMAP Diversity Plus: 3C Assay for Urokinase-type plasminogen activator receptor (uPAR) Biomarker Activity (AID 2282998). The conditions noted are these: BioMAP 3C HUVEC, uPAR biomarker ELISA; actives raise or lower the signal. Put shortly:
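ELISA readout of uPAR on human vascular endothelium (umbilical vein primary cells), taken 24 h after chemical dosing. Increases and decreases are both fitted relative to DMSO vehicle.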
In general terms: An ELISA detects its analyte on a solid surface through an enzyme-linked reagent.

A short description of experiment [13]: BSK_3C_VCAM1: BioMAP Diversity Plus: 3C Assay for Vascular cell adhesion molecule 1 (VCAM1) Biomarker Activity (AID 2282999). As to conditions: BioMAP 3C HUVEC, VCAM1 ELISA, cytokine-stimulated; actives raise or lower the signal. The essentials: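 Human umbilical vein endothelial cells (3C system), biomarker read by ELISA 24 h after dosing; bidirectional fit against DMSO baseline. Cytotoxicity tracked by SRB total-protein staining in parallel cultures at biomarker time.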

Experiment [14] in a line: BSK_4H_Eotaxin3: BioMAP Diversity Plus: 4H Assay for Eotaxin 3 Biomarker Activity (AID 2283000).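 Also: CCL26 protein level quantified by ELISA in parallel with SRB cytotoxicity check.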 The conditions noted are these: primary human endothelial cells (HUVEC); actives raise or lower the signal. The essentials: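 Human umbilical vein endothelial cells (BSK_4H system) dosed with test chemical; Eotaxin-3 (CCL26) measured by ELISA 24 h after dosing. Bidirectional curve fitting relative to DMSO negative control as baseline.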

Experiment [15] concerns the target Glucocorticoid receptor (Homo sapiens) (UniProt P04150). Kind of experiment: ATG_GR_TRANS: Attagene TRANS-FACTORIAL HepG2 Assay for human Glucocorticoid Receptor (GR) (AID 2282978; active = hit-call score of the fitted dose curve at least 0.9, where 1 is the maximum;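 also: activators score as hits since higher reporter transcript over DMSO is fitted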). As to conditions: HepG2 Attagene TRANS GR reporter, mRNA transcription. The essentials:
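Exogenous NR-GAL4 fusion activity was assessed through induced GAL4-UAS reporter transcripts in transfected human HepG2 cells, quantified after 24 h by RT-PCR and fluorescent capillary electrophoresis with DMSO as baseline.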

Experiment [16] can be described thus: ATG_M_32_TRANS: Attagene TRANS-FACTORIAL HepG2 Assay for M32 Transcription Factor (Internal Marker) (AID 2282984; active = hit-call score of the fitted dose curve at least 0.9, where 1 is the maximum;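 also: transcript level of a background control reporter unit measured by RT-PCR and capillary electrophoresis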). The conditions noted are these: HepG2 Attagene TRANS M32 internal marker reporter. Put shortly:
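Capillary electrophoresis of 6-FAM-labelled reporter fragments gives the signal; data fitted for gain over DMSO negative control. Source: HepG2 cells bearing transient multiple reporter transcription units, 24 h exposure.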

Experiment [17] addresses human Peroxisome Proliferator-activated Receptor alpha (PPARa), PPARA (gene 5465) (UniProt Q07869). The experiment is described as follows: ATG_PPARa_TRANS: Attagene TRANS-FACTORIAL HepG2 Assay for human Peroxisome Proliferator-activated Receptor alpha (PPARa) (AID 2283001; active = hit-call score of the fitted dose curve at least 0.9, where 1 is the maximum). Put shortly:
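Measures transcriptional activity of an exogenous chimeric PPARa-Gal4 protein in transiently transfected HepG2 cells after 24 h dosing. Reporter mRNA quantified via RT-PCR and capillary electrophoresis; DMSO served as negative control.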

Experiment [18] concerns the target Oxysterols receptor LXR-alpha (Homo sapiens) (UniProt Q13133). The experiment is described as follows: ATG_LXRa_TRANS: Attagene TRANS-FACTORIAL HepG2 Assay for human Liver X Receptor alpha (LXRa) (AID 2282980; active = hit-call score of the fitted dose curve at least 0.9, where 1 is the maximum). The conditions noted are these: HepG2 Attagene TRANS reporter, LXRa transactivation. Put shortly: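 Chemical-induced reporter mRNA measured by RT-PCR with fluorescent labelling and capillary electrophoresis after 24 h dosing of transiently transfected HepG2 cells expressing exogenous NR-Gal4 chimeras; increases scored against DMSO baseline.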

The target in experiment [19] is Oxysterols receptor LXR-beta (Homo sapiens) (UniProt P55055). The experiment is described as follows: ATG_LXRb_TRANS: Attagene TRANS-FACTORIAL HepG2 Assay for human Liver X Receptor beta (LXRb) (AID 2282981; active = hit-call score of the fitted dose curve at least 0.9, where 1 is the maximum). The conditions noted are these: HepG2 Attagene TRANS GAL4-LXRb reporter, mRNA. The essentials:
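Gain-of-signal mRNA reporter endpoint, DMSO as negative control. Transiently transfected HepG2 cells carrying the NR-Gal4 chimera and GAL4-UAS reporter units were treated 24 h; transcripts quantified by RT-PCR and capillary electrophoresis fluorescence.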

Records with an inconclusive call do not appear. The source made the active and inactive calls. The calls were made as follows, unless noted: active = hit-call score of the fitted dose curve at least 0.9, where 1 is the maximum; inactive = score below 0.9.

Sequence of Myc proto-oncogene protein (Homo sapiens) (P01106 whole entry, looked up, the tested form may be a part): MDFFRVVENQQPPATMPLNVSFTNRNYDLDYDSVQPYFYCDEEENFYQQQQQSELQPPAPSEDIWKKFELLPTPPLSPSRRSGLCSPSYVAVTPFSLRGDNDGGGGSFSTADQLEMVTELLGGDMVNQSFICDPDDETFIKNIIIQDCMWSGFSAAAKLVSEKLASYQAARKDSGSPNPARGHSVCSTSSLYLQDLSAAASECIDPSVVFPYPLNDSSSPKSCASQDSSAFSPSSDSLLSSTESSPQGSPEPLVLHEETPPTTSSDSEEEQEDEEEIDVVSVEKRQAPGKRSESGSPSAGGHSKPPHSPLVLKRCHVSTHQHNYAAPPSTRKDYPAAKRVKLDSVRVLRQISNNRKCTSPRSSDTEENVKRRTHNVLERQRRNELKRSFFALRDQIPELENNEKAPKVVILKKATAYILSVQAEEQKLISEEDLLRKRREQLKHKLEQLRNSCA
Sequence of Cellular tumor antigen p53 (Homo sapiens) (P04637 whole entry, looked up): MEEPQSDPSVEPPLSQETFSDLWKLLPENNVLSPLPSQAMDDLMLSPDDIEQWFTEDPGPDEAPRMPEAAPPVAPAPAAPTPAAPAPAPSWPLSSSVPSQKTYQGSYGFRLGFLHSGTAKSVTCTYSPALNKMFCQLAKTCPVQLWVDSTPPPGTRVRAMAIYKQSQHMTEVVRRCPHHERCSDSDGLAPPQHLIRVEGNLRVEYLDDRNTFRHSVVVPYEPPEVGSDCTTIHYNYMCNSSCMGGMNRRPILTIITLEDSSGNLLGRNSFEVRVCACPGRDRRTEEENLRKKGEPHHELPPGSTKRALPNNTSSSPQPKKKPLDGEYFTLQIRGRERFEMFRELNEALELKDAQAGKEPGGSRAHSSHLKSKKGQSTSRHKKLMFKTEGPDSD
Sequence of Nuclear respiratory factor 1 (Homo sapiens) (Q16656 whole entry, looked up): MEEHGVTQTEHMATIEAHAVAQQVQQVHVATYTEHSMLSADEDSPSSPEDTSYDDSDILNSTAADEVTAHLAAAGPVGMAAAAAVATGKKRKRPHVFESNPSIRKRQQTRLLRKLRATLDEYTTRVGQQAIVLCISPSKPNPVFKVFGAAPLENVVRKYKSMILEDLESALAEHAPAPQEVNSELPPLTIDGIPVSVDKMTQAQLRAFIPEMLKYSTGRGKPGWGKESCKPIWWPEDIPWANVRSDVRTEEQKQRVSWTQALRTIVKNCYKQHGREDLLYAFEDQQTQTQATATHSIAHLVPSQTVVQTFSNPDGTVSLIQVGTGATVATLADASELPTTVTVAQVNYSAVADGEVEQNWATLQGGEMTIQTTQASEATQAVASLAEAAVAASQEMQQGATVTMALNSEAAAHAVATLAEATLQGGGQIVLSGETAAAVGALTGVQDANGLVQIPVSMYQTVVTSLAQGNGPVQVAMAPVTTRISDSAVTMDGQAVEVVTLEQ
Sequence of human Peroxisome Proliferator-activated Receptor alpha (PPARa), PPARA (gene 5465) (Q07869 whole entry, looked up, the tested form may be a part): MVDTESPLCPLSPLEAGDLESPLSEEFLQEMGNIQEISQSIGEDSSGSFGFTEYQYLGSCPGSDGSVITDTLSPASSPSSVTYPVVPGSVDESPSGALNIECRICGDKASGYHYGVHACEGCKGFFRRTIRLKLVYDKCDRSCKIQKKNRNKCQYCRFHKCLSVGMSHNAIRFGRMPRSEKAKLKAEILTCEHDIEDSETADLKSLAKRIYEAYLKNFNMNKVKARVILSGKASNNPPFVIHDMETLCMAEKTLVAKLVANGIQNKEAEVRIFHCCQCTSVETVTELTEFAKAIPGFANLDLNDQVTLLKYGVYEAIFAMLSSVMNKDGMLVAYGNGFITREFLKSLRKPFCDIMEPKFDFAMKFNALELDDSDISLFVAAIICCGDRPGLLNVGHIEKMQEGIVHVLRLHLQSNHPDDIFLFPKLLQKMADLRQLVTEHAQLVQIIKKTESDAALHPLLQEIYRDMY
Sequence of Transcriptional activator Myb (Homo sapiens) (P10242 whole entry, looked up): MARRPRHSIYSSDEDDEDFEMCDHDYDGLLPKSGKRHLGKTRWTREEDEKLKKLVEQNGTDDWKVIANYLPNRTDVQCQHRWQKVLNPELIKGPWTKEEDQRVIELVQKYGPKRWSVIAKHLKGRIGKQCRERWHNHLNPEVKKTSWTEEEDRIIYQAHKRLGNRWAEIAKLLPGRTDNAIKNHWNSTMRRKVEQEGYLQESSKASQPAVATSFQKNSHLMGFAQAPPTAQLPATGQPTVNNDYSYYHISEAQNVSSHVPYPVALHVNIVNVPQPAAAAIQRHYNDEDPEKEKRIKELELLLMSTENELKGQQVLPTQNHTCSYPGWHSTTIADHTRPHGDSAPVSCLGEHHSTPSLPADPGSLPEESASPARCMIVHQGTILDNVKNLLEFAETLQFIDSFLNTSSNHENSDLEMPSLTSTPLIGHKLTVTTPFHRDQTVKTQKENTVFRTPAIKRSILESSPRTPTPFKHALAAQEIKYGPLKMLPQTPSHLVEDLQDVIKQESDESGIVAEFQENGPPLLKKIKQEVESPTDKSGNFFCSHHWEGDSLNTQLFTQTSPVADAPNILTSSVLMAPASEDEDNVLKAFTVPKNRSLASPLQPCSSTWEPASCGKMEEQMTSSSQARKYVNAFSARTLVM
Sequence of Glucocorticoid receptor (Homo sapiens) (P04150 whole entry, looked up, the tested form may be a part): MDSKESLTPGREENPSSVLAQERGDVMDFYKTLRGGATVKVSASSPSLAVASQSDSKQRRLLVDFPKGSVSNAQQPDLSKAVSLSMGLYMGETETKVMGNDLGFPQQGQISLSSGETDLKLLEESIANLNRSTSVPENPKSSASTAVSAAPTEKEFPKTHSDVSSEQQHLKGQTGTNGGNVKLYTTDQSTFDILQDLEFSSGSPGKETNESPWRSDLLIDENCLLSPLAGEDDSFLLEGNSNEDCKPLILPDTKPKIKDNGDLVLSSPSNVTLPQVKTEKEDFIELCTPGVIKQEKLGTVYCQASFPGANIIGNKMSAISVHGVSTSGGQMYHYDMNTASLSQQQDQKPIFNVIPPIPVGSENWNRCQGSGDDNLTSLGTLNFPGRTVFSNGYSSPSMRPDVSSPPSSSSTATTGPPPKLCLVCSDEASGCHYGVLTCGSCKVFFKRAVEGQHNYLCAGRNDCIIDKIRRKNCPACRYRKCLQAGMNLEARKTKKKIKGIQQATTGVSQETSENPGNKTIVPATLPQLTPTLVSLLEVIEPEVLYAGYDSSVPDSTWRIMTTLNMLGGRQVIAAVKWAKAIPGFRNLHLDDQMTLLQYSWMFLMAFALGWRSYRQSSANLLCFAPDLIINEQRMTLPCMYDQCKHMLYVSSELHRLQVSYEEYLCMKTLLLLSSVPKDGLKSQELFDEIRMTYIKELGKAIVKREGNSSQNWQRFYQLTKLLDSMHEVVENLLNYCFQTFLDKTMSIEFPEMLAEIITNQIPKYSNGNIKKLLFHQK
Sequence of Bile acid receptor (Homo sapiens) (Q96RI1 whole entry, looked up, the tested form may be a part): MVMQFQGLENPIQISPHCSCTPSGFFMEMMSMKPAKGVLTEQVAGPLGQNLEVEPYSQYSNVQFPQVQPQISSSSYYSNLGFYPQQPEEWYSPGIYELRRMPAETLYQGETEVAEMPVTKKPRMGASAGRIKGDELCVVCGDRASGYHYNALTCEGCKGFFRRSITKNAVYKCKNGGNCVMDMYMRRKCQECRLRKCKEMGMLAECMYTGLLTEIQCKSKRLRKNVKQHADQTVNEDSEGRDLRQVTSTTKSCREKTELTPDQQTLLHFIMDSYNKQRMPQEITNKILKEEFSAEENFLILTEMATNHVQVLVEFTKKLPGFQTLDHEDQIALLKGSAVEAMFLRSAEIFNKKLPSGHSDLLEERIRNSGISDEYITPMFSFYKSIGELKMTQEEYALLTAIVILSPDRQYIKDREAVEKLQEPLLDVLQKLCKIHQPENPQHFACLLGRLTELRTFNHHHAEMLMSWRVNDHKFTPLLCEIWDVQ
Sequence of Nuclear receptor subfamily 4 group A member 2 (Homo sapiens) (P43354 whole entry, looked up): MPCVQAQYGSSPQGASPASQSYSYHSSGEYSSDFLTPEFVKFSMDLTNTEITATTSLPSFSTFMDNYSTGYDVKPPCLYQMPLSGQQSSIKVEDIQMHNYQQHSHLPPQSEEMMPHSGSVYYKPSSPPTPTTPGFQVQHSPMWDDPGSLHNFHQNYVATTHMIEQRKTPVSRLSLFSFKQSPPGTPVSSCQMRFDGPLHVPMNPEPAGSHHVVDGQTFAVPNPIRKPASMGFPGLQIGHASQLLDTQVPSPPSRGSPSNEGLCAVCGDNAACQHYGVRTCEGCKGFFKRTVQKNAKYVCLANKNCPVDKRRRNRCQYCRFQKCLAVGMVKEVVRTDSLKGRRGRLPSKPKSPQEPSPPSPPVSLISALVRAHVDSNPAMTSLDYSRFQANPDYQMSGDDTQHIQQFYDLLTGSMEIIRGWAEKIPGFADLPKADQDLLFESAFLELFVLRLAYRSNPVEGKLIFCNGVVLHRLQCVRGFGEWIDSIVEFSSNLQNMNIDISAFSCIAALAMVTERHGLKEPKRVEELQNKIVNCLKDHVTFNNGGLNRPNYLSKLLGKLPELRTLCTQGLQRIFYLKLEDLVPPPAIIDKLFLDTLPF
Sequence of Oxysterols receptor LXR-alpha (Homo sapiens) (Q13133 whole entry, looked up, the tested form may be a part): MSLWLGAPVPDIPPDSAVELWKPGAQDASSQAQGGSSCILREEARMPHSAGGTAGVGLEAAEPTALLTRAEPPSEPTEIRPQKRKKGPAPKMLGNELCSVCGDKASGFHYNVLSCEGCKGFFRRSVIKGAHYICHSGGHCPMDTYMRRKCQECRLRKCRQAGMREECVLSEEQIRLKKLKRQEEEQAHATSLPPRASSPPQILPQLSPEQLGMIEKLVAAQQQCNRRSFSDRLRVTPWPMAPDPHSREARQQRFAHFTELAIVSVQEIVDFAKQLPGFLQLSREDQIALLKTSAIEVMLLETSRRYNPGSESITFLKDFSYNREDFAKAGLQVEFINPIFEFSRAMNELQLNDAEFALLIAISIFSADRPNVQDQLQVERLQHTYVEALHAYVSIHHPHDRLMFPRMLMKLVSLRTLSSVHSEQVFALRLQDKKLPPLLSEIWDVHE

Take `CC(C)N(Cc1ccccc1)C(=O)C(C)(C)C`: the call in experiment [1], in [2], in experiment [3], in experiment [4], in experiment [5] and in experiment [6] was inactive. The result in experiment [7], in [8], in experiment [9], in experiment [10], in experiment [11] and in experiment [12] was inactive. For the same molecule, the result in experiment [13] and in experiment [14] was inactive.
Turning to `c1ccc(C2CO2)cc1` (stereo unspecified), the molecule was called inactive in experiment [15], in [16], in [2], in experiment [3], in experiment [4] and in [5]. In addition, the result in experiment [6], in experiment [8], in experiment [9], in experiment [10], in experiment [12] and in [13] was inactive. For the same molecule, the result in [14] and in experiment [17] was inactive.
`c1ccc(NNc2ccccc2)cc1`: the molecule was classed as inactive in [15], in experiment [16], in [3], in [4], in experiment [5] and in experiment [6]. Further, the result in experiment [7], in experiment [9], in experiment [10], in experiment [13], in experiment [14] and in experiment [17] was inactive. Further, the AC50 (as a rule, the concentration giving half of the maximal activity seen) in experiment [8] was 27.8 µM (active).
With `CN(C)[C@@H]1C(=O)C(C(N)=O)=C(O)[C@@]2(O)C(=O)C3=C(O)c4c(O)cccc4[C@@](C)(O)[C@H]3C[C@@H]12`, the molecule was classed as inactive in experiment [1], in experiment [18], in experiment [19], in experiment [3], in [4] and in [5]. Moreover, the outcome in experiment [6], in [7], in [8], in experiment [9], in experiment [10] and in [11] was inactive. Moreover, the outcome in experiment [13], in [14] and in experiment [17] was inactive.
